Measurements taken from PubChem BioAssay AID1030 (National Center for Advancing Translational Sciences (NCATS), 2008).
Screen size: about 220,000 compounds; about 16,000 (7.3%) were called active. Not shown: some 25% with an inconclusive outcome. The call rests on the fitted dose curve; in most records, active means well fitted inhibition curve with a large enough effect (not every such curve was filed as active); inconclusive means small, poorly fitted or top-dose-only effect, or another doubt; inactive means no such curve, though single readings can be large or run the other way. The list comes from a sample in which actives are over-represented; it also holds similar structures and randomly drawn compounds. Entries that show only a call come without a potency.

These compounds were tested against Aldehyde dehydrogenase 1A1 (Homo sapiens) (UniProt P00352) (assay: qHTS Assay for Inhibitors of Aldehyde Dehydrogenase 1 (ALDH1A1)). Details: Purified ALDH1A1, NADH fluorescence, propionaldehyde substrate; series mostly up to 75.3 µM.
Potency means the concentration at half of the fitted maximal effect.

Sequence of Aldehyde dehydrogenase 1A1 (Homo sapiens) (P00352 whole entry, looked up): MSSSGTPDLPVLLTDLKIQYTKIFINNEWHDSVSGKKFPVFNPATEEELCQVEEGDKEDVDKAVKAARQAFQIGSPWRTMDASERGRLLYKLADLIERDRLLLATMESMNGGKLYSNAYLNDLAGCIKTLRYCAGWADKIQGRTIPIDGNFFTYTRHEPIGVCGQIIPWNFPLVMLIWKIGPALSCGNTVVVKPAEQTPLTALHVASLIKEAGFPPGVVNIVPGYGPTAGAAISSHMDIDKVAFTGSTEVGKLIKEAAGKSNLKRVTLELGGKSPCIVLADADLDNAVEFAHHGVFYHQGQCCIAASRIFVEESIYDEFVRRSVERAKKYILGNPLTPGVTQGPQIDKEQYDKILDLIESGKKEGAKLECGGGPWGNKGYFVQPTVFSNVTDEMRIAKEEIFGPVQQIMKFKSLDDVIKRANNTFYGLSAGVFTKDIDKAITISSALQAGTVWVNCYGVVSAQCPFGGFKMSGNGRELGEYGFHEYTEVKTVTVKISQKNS

`C=C(C)Cn1c(N2CCN(CC)CC2)nc2c1c(=O)[nH]c(=O)n2C` was tested. Which Potency did it give?
The Potency was “inactive”.

`N#Cc1c(C(F)(F)F)cc(-c2ccc(Cl)cc2)nc1SCC(=O)O` was tested. Which Potency did it give?
The Potency was “inactive”.

`CCN1CCN(C(=O)c2ccc(CN(c3ccc(C)c(C)c3)S(C)(=O)=O)cc2)CC1` was tested. Which Potency did it give?
The Potency was “inactive”.

For `CC(C)(C)c1ccc(C(=O)CSc2ncn[nH]2)cc1`, which Potency is on record?
The Potency was 20 µM (active).

Which Potency does the source give for `CC(CCc1ccccc1)NC(=O)c1ccc(Br)o1` (configuration not stated) here?
The Potency was “inactive”.

How did the Potency turn out when `Cc1nc(N)c(Br)c(C)c1Br` was run?
Its Potency is “inactive”.

`O=C(O)c1cc(Cl)c(Cl)cc1C(=O)Nc1cccc2ncccc12` was tested. Which Potency did it give?
Its Potency is “inactive”.

Which Potency does the source give for `CCS(=O)(=O)c1ccc(C(=O)NC)c(Cl)c1Cl` here?
Its Potency is “inactive”.

With `O=C(CCN1C(=O)COc2ccccc21)NCCCN1CCN(c2ccc(F)cc2)CC1` as the compound, how does the Potency read?
The Potency was “inactive”.

Which Potency does the source give for `CCn1c(COc2ccc(OC)cc2)nnc1SCC(=O)Nc1cc(OC)ccc1OC` here?
Its Potency is “inactive”.

For `CCOC(=O)C1C(c2ccc(Cl)cc2)NC(=S)NC1(O)C(F)(F)F` (configuration not stated), which Potency is on record?
Its Potency is 7.94 µM (active).

`CC/C(=N\NC(=S)NC(C)C)c1ccc(OC(F)F)cc1` was tested. Which Potency did it give?
The Potency was “inactive”.

For `O=C(COc1ccccc1)NCc1ccc2c(c1)OCO2`, which Potency is on record?
The Potency was “inactive”.

`O=C(NC(=S)Nc1cccc2c(O)cccc12)c1cccc(Br)c1` was tested. Which Potency did it give?
The Potency was 3.16 µM (active).

Which Potency does the source give for `O=C(Nc1cc(S(=O)(=O)N2CCOCC2)ccc1Cl)c1cc(=O)c2ccccc2o1` here?
The Potency was “inactive”.

For `COc1ccc2ccccc2c1CNc1nnnn1C`, which Potency is on record?
Its Potency is “inactive”.

Which Potency does the source give for `Cn1nc(C(C)(C)C)c(NC(=O)c2sccc2Cl)c1C(C)(C)C` here?
Its Potency is “inactive”.

How did the Potency turn out when `Cc1[nH][nH]c(=O)c1C(c1ccc(-c2ccc(Cl)cc2)o1)c1c(C)[nH][nH]c1=O` was run?
The Potency was 22.4 µM (active).

For `CCNC(=S)NNC(=O)C1CCN(Cc2ccccc2)CC1`, which Potency is on record?
Its Potency is “inactive”.

For `Cc1onc(-c2ccccc2)c1C(=O)N=C(N)c1ccc(Cl)cc1`, which Potency is on record?
Its Potency is “inactive”.

For `O=C(N/N=C/c1ccccn1)c1cccnc1`, which Potency is on record?
The Potency was “inactive”.

Which Potency does the source give for `O=C(CCC(=O)N1CCN(S(=O)(=O)c2ccccc2)CC1)NC1CCCc2ccccc21` (configuration not stated) here?
The Potency was “inactive”.

How did the Potency turn out when `O=C(CSc1nn(-c2ccc(F)cc2)c(=S)s1)NC1CCS(=O)(=O)C1` (configuration not stated) was run?
Its Potency is “inactive”.

For `COc1ccccc1NC(=O)CSc1nnc(Cn2nnc(-c3ccccc3)n2)n1-c1ccccc1`, which Potency is on record?
The Potency was 2.82 µM (active).

Which Potency does the source give for `O=C(Nc1ccccc1Cc1ccccc1)c1ccc2c(c1)SC1=NS(=O)(=O)CCN12` here?
Its Potency is 7.94 µM (active).

For `S=c1[nH]nc(-c2ccc(Cl)cc2)n1CC1CCCO1` (configuration not stated), which Potency is on record?
Its Potency is “inactive”.

Which Potency does the source give for `COC(=O)c1ccc(NC(=O)CSc2nnc(-c3ccncc3)n2C)cc1` here?
The Potency was “inactive”.

How did the Potency turn out when `CCc1nnc(NC(=O)CCCSc2nc3ccccc3[nH]2)s1` was run?
The Potency was “inactive”.

Which Potency does the source give for `CCOc1cc(/C=N/O)cc(Br)c1OC` here?
The Potency was “inactive”.

With `O=C(Nc1ccccc1N1CCOCC1)c1csc2c1CCCC2` as the compound, how does the Potency read?
Its Potency is “inactive”.

For `CC(C)=CCN1CCC2(CCc3ccccc32)CC1`, which Potency is on record?
The Potency was “inactive”.

Which Potency does the source give for `CCc1c(C)sc(NC(=O)/C=C/c2ccc3c(c2)OCO3)c1C(=O)OC` here?
The Potency was “inactive”.
